PubChem BioAssay (NCATS)
Results filed as inconclusive are left out. Where a call stands in place of a potency, no number is given. Activity calls are given as the source filed them. Unless noted, calls follow the shape of the dose curve; as a rule, active = well fitted curve in the direction sought with a large enough effect; inconclusive = small, poorly fitted or top-dose-only effect, or another doubt; inactive = no such curve, though single readings can be large; an effect the other way counts as inactive or inconclusive.

Assays:
[1] = target: Voltage-gated inwardly rectifying potassium channel KCNH2 (Homo sapiens) (UniProt Q12809); assay: qHTS Assay for Small Molecule Inhibitors of the Human hERG Channel Activity (AID 588834); settings: U2OS BacMam hERG, FluxOR thallium flux fluorescence; series mostly up to 46.1 µM;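 also: lower thallium flux fluorescence means stronger hERG block; nearly all actives have a fitted effect of over 50% in size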; also: potency is read from the fitted curve at half-maximal effect
Summary of the method: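 Concentration-response qHTS measuring drop in thallium-sensitive dye signal. U2OS cells carrying BacMam hERG; compound exposure ~10 min, then stimulation buffer and 2 min read at 1 sec intervals.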

[2] = S16 Schwann cell viability assay (CellTiter-Glo assay) (AID 624031); settings: S16 rat Schwann cells viability, 24 h; series mostly up to 57.5 µM;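 also: cellular ATP luminescence as a viability measure; nearly all actives have a fitted effect of over 70% in size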
Summary of the method: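 This viability control uses native rat S16 Schwann cells grown in DMEM plus 10% FBS. After a 24 h compound treatment at 37 °C, CellTiter-Glo luminescence reports ATP content, scaled against DMSO-treated and cell-free wells.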

[3] = S16 Schwann cell PMP22 intronic element beta-lactamase assay (AID 624044; calls by dose curve; also: nearly all actives have a fitted effect of over 15% in size); settings: S16 rat Schwann cells, PMP22 element beta-lactamase FRET, 24 h; series mostly up to 38.3 µM
Summary of the method: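 Rat S16 Schwann cells with beta-Lac driven by a PMP22 intronic element, compound-treated 24 h at 37 °C. LiveBLAzer FRET B/G read: 460 nm normalized to potassium clavulanate vs DMSO; 535 nm FRET as viability; concentration-effect curves classified.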

[4] = target: Luciferin 4-monooxygenase (Photinus pyralis) (UniProt P08659); assay: Biochemical firefly luciferase enzyme assay for NPC (AID 624030);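 also: purified P. pyralis luciferase at 10 nM with luciferin and ATP substrate; nearly all actives have a fitted effect of over 70% in size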; settings: purified P. pyralis luciferase, luminescence, 5 min; series mostly up to 58.6 µM
Summary of the method: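 Direct inhibition of firefly luciferase enzyme (10 nM final, 50 mM Tris Acetate) assessed by luminescence within 5 minutes. Percent activity scaled between DMSO and PTC124 positive control, with concentration-effect curves classified by fit quality and response.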

[5] = target: Glutaminase kidney isoform, mitochondrial (Homo sapiens) (UniProt O94925); assay: qHTS for Inhibitors of Glutaminase (GLS): LOPAC Validation (AID 624146); settings: glutaminase enzyme activity inhibition; series mostly up to 46.1 µM;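 also: glutamate product detected by oxidase and peroxidase coupled Amplex red fluorescence gain; nearly all actives have a fitted effect of over 60% in size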
Summary of the method: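 Two-point fluorescence kinetic (t0, 30 min RT) for hKGA; glutamate detected via glutamate oxidase–HRP–Amplex Red. Substrate: 1 mM L-glutamine solution; buffer 45 mM KH2PO4, pH 8.2.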

[6] = S16 Schwann cell PMP22 intronic element firefly luciferase assay (AID 624032); settings: S16 rat Schwann cells, PMP22 element FLuc, 24 h; series mostly up to 57.5 µM; also: nearly all actives have a fitted effect of over 30% in size; also: potency is read from the fitted curve at half-maximal effect
Summary of the method: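 Luciferase reporter of PMP22 intronic-element expression in stably transfected S16 rat Schwann cells, read by ONE-Glo luminescence after 24 h compound exposure at 37 C. Activity scaled between DMSO (0%) and positive-control PTC124; concentration-effect curves quality-classified.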

Sequence of Voltage-gated inwardly rectifying potassium channel KCNH2 (Homo sapiens) (Q12809 whole entry, looked up): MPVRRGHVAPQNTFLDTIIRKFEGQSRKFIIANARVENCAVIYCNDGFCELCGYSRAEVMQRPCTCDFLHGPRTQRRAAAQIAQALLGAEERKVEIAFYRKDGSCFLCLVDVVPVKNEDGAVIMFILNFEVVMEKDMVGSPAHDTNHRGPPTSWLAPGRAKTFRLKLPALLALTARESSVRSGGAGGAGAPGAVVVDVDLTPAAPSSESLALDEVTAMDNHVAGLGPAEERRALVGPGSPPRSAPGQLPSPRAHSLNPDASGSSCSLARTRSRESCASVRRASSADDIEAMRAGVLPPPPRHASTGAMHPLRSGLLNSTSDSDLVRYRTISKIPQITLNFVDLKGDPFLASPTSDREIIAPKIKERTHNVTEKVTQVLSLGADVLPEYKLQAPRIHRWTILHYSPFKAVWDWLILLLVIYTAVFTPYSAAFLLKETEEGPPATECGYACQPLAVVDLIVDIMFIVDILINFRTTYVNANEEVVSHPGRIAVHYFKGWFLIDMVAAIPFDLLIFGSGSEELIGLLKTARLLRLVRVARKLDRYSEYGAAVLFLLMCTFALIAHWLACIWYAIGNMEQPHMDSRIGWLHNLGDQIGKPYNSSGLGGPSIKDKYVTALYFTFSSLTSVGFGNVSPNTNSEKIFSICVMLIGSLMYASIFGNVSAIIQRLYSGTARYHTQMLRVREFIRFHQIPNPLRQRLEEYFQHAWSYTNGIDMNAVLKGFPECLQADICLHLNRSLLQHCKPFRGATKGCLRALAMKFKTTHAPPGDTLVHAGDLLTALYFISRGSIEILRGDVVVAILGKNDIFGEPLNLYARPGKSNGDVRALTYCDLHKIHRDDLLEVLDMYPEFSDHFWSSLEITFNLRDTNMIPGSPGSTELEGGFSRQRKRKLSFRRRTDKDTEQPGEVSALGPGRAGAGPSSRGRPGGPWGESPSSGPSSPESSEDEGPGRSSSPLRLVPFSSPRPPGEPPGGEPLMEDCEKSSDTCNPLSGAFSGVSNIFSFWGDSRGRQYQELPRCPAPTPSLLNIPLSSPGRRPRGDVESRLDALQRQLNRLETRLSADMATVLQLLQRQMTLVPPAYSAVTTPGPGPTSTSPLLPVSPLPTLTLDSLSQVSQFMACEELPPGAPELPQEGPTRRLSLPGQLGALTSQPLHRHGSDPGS
Sequence of Glutaminase kidney isoform, mitochondrial (Homo sapiens) (O94925 whole entry, looked up, canonical isoform): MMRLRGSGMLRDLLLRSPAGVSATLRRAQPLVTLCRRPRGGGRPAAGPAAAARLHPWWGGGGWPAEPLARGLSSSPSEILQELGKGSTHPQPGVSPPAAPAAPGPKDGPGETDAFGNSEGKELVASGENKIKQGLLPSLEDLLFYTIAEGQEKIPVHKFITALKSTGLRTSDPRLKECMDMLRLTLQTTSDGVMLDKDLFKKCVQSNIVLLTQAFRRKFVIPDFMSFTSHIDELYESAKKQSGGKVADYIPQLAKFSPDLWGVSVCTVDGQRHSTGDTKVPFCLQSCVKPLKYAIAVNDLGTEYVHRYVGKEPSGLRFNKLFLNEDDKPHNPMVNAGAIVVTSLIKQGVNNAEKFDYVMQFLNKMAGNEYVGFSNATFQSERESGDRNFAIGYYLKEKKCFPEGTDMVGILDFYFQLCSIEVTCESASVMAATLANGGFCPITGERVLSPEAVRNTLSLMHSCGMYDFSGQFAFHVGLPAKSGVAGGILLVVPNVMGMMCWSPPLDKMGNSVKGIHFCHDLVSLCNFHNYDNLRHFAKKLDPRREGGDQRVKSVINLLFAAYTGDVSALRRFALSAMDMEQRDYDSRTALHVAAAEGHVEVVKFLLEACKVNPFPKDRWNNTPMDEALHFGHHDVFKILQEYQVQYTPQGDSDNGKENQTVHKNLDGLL
Sequence of Luciferin 4-monooxygenase (Photinus pyralis) (P08659 whole entry, looked up): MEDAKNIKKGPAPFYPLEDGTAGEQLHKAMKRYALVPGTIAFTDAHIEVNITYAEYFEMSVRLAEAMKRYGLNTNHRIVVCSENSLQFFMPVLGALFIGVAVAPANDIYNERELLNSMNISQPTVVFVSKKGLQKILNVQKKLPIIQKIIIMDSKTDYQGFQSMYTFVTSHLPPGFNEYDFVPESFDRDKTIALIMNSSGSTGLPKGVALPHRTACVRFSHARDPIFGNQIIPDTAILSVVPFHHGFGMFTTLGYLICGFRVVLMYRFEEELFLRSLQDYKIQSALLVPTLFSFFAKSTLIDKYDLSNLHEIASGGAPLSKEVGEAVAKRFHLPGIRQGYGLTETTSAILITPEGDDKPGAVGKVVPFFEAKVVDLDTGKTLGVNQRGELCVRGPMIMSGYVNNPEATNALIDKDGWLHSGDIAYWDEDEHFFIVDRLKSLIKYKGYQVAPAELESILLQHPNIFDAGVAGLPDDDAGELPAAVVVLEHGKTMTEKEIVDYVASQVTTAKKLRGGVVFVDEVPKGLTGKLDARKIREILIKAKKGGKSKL

SMILES | Potency [1] | Potency [2] | Potency [3] | Potency [4] | Potency [5] | Potency [6]
CC[C@@]1(c2ccccc2)NC(=O)N(C)C1=O | inactive | inactive | inactive | – | – | –
CC(C)C(=O)c1c(C(C)C)nn2ccccc12 | inactive | – | – | inactive | inactive | –
CCn1cc(C(=O)O)c(=O)c2cnc(N3CCNCC3)nc21 | inactive | inactive | – | – | – | 7.75 µM (active)
CC1=C(CC(=O)O)c2cc(F)ccc2/C1=C\c1ccc(S(C)(=O)=O)cc1 | inactive | – | – | inactive | inactive | –
Cn1cc[nH]c1=S | inactive | inactive | inactive | – | – | inactive
Nc1ccc(S(=O)(=O)NC(=O)c2ccccc2)cc1 | inactive | inactive | – | – | – | inactive
CC1=C(CC(=O)O)c2cc(F)ccc2/C1=C\c1ccc(S(C)=O)cc1 (stereo not given) | inactive | inactive | – | – | – | inactive
CCCCN1CCCC[C@H]1C(=O)Nc1c(C)cccc1C | inactive | – | inactive | inactive | – | –
OCC(O)CN1CCN(c2ccccc2)CC1 (stereo not given) | inactive | inactive | inactive | – | – | inactive
O=C(O)CN1C(=O)c2cccc3cccc(c23)C1=O | inactive | inactive | – | – | – | –
CCCCCCCCCCCCCCCC(=O)NCCO | inactive | inactive | inactive | inactive | inactive | –
Cc1c(O)cccc1C(=O)N[C@@H](CSc1ccccc1)[C@H](O)CN1C[C@H]2CCCC[C@H]2C[C@H]1C(=O)NC(C)(C)C | inactive | inactive | – | – | – | 8.09 µM (active)
O=C1NC(=O)[C@@]2(CCOc3ccc(F)cc32)N1 | inactive | inactive | – | – | – | inactive
Nc1nc2c(ncn2CCC(CO)CO)c(=O)[nH]1 | inactive | inactive | – | – | – | inactive
C=Cc1c(C)c2cc3[nH]c(cc4nc(cc5nc(cc1[nH]2)C(C)=C5CCC(=O)O)C(CCC(=O)O)=C4C)c(C)c3C=C | inactive | inactive | inactive | inactive | inactive | –
Cc1cc(N)c2ccccc2[n+]1CCCCCCCCCC[n+]1c(C)cc(N)c2ccccc21 | inactive | – | – | inactive | inactive | –
COCCOC(=O)C1=C(C)NC(C)=C(C(=O)OC/C=C/c2ccccc2)C1c1cccc([N+](=O)[O-])c1 (stereo not given) | inactive | – | inactive | inactive | inactive | 7.21 µM (active)
CCN(CC)CCNC(C(=O)OCCC(C)C)c1ccccc1 (stereo not given) | 12.6 µM (active) | inactive | inactive | – | – | –
O=C(O)c1ccccc1O | inactive | inactive | inactive | – | – | inactive
